In test [1] the target is Ubiquitin carboxyl-terminal hydrolase 1 (Homo sapiens) (UniProt O94782). The experiment in a line: Inhibitors of USP1/UAF1: Pilot qHTS (AID 504865; active = well fitted inhibition curve with a large enough effect; also: nearly all actives have a fitted effect of over 35% in size; also: potency is read from the fitted curve at half-maximal effect). The method, boiled down:
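Deubiquitinase activity followed as kinetic rhodamine fluorescence release from 150 nM Ub-Rho. 1 nM USP1/UAF1 with compound, after 15 min room-temperature preincubation, in HEPES pH 7.8 buffer containing TCEP, EDTA, BSA and Tween-20.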
Background: qHTS replaces the single test concentration by a dilution series.

The target of test [2] is Estrogen receptor (Homo sapiens) (UniProt P03372). The experiment in a line: qHTS assay for small molecule antagonists of estrogen receptor alpha signaling (AID 588513; active = well fitted curve in the direction sought with a large enough effect in the signal ratio, with a control signal flat, not every such curve was filed as active; the % refers to the signal ratio; also: % is scaled to controls: 0 for no effect and ±100 for the full control effect). Put shortly: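 Antagonist mode: inhibition of 0.5 nM 17-beta-estradiol-driven beta-lactamase reporter in HEK 293 ER-alpha-UAS-bla cells, 18 h at 37C, CCF4 readout after 2 h at RT. Normalised to estradiol and DMSO; titration fitted to Hill.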

The target is the same in test [3]. The experiment in a line: qHTS assay for small molecule agonists of estrogen receptor alpha signaling (AID 588514).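 Also: 0% = vehicle only and 100% = reference agonist; nearly all actives have a fitted effect of over 70% in size.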 The method, boiled down: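 Fluorescence from CCF4 cleavage reports ER-alpha-driven beta-lactamase expression in HEK 293 cells treated 18 hrs at 37 C. Data normalized to 17-beta-estradiol (20 nM) and DMSO, fitted to Hill equation.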
In test [4] the target is Glucocorticoid receptor (Homo sapiens) (UniProt P04150). The experiment in a line: qHTS assay for small molecule agonists of glucocorticoid receptor signaling (AID 588532; active = well fitted curve in the direction sought with a large enough effect in the signal ratio, with a control signal flat; the % refers to the signal ratio;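 also: 100% = dexamethasone at 0.1 µM and 0% = DMSO only wells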). The following applies: HeLa MMTV-bla, beta-lactamase ratio, agonist, 18 h; stronger effect = higher value; percent of dexamethasone control, DMSO zero. The method, boiled down: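 HeLa GRE-bla reporter cells; 18 h compound exposure at 37 C; 2 h CCF4 loading at room temperature; fluorescence at 460 and 530 nm; EC50 by Hill equation.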

For test [5] the target is unchanged. The experiment in a line: qHTS assay for small molecule antagonists of glucocorticoid receptor signaling (AID 588533; active = well fitted inhibition curve with a large enough effect in the signal ratio, with a control signal flat, not every such curve was filed as active; the % refers to the signal ratio; also: potency is read from the fitted curve at half-maximal effect). The method, boiled down: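 Antagonist-mode qHTS: compound titrations added to GRE-bla HeLa cells, then dexamethasone 2 nM final; 18 h, 37 C. CCF4 FRET fluorescence normalized to dexamethasone and DMSO; IC50 from Hill fit.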
Test [6] concerns the target Peroxisome proliferator-activated receptor delta (Homo sapiens) (UniProt Q03181). The experiment in a line: qHTS assay for small molecule agonists of peroxisome proliferator-activated receptor delta signaling (AID 588534).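 Also: 0% = DMSO basal wells and 100% = positive control agonist at 10 µM.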 The method, boiled down:
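EC50 and efficacy values derive from Hill fits of a concentration series in a beta-lactamase reporter cell assay. Exposure is 18 hrs at 37 C, with CCF4 fluorescence as the readout.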

The nature of test [7]: qHTS assay for small molecule antagonists of peroxisome proliferator-activated receptor delta signaling (AID 588535; active = well fitted inhibition curve with a large enough effect in the signal ratio, with a control signal flat, not every such curve was filed as active; the % refers to the signal ratio;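 as to max response: cells co-treated with a PPAR-delta agonist as stimulator during compound exposure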). The following applies: HEK293T PPARd-UAS-bla, beta-lactamase FRET ratio, 18 h; 460 nm channel. Put shortly:
(§1)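 Beta-lactamase reporter read-out (405 nm excitation, 460/530 nm emission) after CCF4 loading for 2 hrs at RT. HEK293T PPAR-delta-UAS-bla cells, 2% charcoal/dextran FBS, compounds for 18 hrs at 37 C. Hill fit gave IC50 and efficacy.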

The target of test [8] is Peroxisome proliferator-activated receptor delta (Homo sapiens) (UniProt Q03181). Described as above. The method, boiled down: as §1
Test [9] addresses Bile acid receptor (Homo sapiens) (UniProt Q96RI1). The experiment in a line: qHTS assay for small molecule antagonists of farnesoid X receptor signaling (AID 588526). Also: % is scaled to controls: 0 for no effect and ±100 for the full control effect. Put shortly:
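Antagonist mode: titrated compounds tested against chenodeoxycholic acid stimulation (normalized to 50 uM CDCA and DMSO) in GeneBLAzer HEK293T cells for 16 h. Beta-lactamase read by CCF4 fluorescence; IC50 from Hill fits.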

Test [10] addresses Androgen receptor (Homo sapiens) (UniProt P10275). The experiment in a line: qHTS assay for small molecule agonists of androgen receptor signaling (AID 588515; active = well fitted curve in the direction sought with a large enough effect in the signal ratio, with a control signal flat; the % refers to the signal ratio; also: % is scaled to controls: 0 for no effect and ±100 for the full control effect). The following applies: AR-UAS-bla HEK293, beta-lactamase ratio, agonist 16 h; stronger effect = higher value. Put shortly:
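Stimulation of an AR-responsive β-lactamase reporter in GripTite HEK293 cells was measured after 16 h compound exposure at 37 °C, via CCF4 fluorescence after 2 h RT. EC50 from Hill fits, normalized to R1881 at 30 nM.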

The target is the same in test [11]. The experiment in a line: qHTS assay for small molecule antagonists of androgen receptor signaling (AID 588516; active = well fitted curve in the direction sought with a large enough effect in the signal ratio, with a control signal flat, not every such curve was filed as active; the % refers to the signal ratio; also: % is scaled to controls: 0 for no effect and ±100 for the full control effect). The method, boiled down:
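Antagonist mode: inhibition of R1881-stimulated (10 nM final) bla reporter in GeneBLAzer AR HEK 293 cells, 16 h at 37C, compounds titrated. IC50 and efficacy from Hill-equation fits of 405/460–530 nm FRET ratios.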

For test [12], the target named is DNA dC->dU-editing enzyme APOBEC-3G (Homo sapiens) (UniProt Q9HC16). The experiment in a line: qHTS for inhibitors of Vif-A3G interactions: Validation (AID 588379; active = well fitted inhibition curve with a large enough effect; also: 0% is about no effect). The method, boiled down:
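Yellow fluorescence (Ex 488, Em 500-530) of Vif-coexpressing HeLa A3G-eYFP cells, scanned by Acumen cytometer, reports blocked A3G degradation. Cells plated at 700/well overnight at 37 deg C before compound addition, then a further overnight compound incubation at 37 deg C.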

Values joined by “and” are separate entries in the source; they are usually repeats but may differ in a detail not shown here. Equal values may be shown once. Results filed as inconclusive are left out. Active and inactive are the calls of the source. Unless noted, calls follow the shape of the full dose curve.

Sequence of Ubiquitin carboxyl-terminal hydrolase 1 (Homo sapiens) (O94782 whole entry, looked up): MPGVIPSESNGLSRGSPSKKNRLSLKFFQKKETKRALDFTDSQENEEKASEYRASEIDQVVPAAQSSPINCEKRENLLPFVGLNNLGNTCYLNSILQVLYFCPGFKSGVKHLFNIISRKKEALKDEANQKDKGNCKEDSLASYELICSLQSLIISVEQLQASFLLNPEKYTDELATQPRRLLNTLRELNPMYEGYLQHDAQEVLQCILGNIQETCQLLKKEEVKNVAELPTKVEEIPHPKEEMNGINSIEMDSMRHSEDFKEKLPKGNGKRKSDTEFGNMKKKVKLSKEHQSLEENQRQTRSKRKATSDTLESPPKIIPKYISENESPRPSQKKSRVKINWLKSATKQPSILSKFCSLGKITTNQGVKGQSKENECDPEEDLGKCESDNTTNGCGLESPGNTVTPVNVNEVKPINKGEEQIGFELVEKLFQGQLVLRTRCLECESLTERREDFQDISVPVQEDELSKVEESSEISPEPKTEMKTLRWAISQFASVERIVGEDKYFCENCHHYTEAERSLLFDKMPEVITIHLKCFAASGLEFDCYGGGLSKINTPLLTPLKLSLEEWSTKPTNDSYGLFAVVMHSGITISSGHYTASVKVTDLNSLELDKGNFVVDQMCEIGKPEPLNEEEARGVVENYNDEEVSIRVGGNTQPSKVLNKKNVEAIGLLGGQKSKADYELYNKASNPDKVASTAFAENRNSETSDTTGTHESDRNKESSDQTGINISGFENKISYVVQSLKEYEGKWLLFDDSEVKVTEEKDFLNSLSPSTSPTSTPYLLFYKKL
Sequence of Glucocorticoid receptor (Homo sapiens) (P04150 whole entry, looked up): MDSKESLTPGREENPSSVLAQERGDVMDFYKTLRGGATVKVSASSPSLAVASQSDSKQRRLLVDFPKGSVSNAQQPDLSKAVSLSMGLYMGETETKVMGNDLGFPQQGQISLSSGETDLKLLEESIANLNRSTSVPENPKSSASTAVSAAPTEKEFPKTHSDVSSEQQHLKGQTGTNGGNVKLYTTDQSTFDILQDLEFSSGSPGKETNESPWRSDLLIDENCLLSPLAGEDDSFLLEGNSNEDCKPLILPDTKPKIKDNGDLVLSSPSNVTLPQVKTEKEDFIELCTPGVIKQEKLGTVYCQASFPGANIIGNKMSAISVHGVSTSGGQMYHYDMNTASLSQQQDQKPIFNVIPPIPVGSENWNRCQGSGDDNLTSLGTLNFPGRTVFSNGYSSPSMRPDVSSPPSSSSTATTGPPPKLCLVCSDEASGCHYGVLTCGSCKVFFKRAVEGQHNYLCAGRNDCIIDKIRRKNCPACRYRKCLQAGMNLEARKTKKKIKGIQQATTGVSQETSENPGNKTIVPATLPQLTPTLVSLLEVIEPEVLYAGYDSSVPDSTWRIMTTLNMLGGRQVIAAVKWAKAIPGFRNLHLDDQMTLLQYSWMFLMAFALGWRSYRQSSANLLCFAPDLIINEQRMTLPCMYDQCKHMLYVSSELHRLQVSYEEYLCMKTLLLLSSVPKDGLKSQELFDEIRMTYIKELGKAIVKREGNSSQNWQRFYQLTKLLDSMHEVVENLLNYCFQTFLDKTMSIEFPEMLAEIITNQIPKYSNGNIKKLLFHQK
Sequence of Estrogen receptor (Homo sapiens) (P03372 whole entry, looked up): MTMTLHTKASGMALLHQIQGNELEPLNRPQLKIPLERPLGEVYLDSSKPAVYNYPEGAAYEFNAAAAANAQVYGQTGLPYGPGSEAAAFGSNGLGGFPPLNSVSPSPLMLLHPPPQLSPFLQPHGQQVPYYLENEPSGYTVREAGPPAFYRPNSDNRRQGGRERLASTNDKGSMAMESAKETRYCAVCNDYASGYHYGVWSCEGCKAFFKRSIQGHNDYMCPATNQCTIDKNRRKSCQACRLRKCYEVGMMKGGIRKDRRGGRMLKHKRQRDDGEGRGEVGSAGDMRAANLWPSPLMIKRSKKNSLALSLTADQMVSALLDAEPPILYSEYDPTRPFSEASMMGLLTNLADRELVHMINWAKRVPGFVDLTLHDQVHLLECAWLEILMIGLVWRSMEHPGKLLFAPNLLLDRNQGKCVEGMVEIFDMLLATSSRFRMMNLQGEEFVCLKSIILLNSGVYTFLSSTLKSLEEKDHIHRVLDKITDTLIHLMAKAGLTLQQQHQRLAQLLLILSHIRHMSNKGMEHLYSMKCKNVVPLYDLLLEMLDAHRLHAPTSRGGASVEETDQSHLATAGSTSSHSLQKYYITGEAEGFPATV
Sequence of Peroxisome proliferator-activated receptor delta (Homo sapiens) (Q03181 whole entry, looked up): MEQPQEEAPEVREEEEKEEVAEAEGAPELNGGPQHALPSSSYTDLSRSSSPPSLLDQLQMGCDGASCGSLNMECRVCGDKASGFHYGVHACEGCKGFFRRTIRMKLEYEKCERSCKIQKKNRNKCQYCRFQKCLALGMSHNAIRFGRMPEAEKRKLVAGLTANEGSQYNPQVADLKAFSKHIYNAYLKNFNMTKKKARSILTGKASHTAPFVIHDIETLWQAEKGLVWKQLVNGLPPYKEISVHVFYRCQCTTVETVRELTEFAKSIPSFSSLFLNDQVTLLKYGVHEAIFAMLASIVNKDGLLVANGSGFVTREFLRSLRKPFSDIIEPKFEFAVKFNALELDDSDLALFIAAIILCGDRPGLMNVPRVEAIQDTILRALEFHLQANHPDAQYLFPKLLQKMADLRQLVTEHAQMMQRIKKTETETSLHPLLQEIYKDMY
Sequence of Androgen receptor (Homo sapiens) (P10275 whole entry, looked up): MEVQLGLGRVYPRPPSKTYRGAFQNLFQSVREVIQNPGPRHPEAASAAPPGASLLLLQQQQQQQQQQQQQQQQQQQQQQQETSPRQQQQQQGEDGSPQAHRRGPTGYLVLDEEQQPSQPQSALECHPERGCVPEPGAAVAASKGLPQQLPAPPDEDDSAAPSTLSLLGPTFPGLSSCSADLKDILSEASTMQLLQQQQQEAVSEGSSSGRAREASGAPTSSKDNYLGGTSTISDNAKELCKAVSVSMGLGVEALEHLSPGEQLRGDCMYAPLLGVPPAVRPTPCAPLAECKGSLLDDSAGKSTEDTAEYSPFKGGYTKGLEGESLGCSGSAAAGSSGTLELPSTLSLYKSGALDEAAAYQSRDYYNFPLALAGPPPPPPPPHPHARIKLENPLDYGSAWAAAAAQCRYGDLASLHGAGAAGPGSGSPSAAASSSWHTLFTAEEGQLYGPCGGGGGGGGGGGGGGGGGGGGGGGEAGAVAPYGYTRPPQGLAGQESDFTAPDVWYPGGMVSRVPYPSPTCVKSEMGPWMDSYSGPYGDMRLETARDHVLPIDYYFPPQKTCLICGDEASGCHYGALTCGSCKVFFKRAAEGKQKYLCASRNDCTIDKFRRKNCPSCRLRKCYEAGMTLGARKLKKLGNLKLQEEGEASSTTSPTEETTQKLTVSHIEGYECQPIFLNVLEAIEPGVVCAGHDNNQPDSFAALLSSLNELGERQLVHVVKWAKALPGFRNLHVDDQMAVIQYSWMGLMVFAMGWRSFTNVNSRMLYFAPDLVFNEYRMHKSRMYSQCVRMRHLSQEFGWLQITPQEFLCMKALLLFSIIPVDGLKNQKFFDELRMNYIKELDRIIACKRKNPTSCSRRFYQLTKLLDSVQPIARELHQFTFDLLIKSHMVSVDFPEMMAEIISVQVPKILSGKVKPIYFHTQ
Sequence of Bile acid receptor (Homo sapiens) (Q96RI1 whole entry, looked up): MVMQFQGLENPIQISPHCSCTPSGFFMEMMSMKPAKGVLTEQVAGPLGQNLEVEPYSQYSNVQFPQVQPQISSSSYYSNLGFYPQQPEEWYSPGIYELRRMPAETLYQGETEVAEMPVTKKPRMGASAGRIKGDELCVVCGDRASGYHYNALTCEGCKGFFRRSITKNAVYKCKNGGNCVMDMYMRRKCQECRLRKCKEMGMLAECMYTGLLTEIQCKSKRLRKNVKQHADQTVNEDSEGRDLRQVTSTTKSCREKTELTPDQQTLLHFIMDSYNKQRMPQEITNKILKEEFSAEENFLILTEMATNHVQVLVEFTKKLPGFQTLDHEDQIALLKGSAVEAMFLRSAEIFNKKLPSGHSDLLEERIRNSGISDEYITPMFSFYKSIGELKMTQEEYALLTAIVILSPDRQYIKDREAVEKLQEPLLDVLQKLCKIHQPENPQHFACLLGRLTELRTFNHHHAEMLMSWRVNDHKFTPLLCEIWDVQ
Sequence of DNA dC->dU-editing enzyme APOBEC-3G (Homo sapiens) (Q9HC16 whole entry, looked up): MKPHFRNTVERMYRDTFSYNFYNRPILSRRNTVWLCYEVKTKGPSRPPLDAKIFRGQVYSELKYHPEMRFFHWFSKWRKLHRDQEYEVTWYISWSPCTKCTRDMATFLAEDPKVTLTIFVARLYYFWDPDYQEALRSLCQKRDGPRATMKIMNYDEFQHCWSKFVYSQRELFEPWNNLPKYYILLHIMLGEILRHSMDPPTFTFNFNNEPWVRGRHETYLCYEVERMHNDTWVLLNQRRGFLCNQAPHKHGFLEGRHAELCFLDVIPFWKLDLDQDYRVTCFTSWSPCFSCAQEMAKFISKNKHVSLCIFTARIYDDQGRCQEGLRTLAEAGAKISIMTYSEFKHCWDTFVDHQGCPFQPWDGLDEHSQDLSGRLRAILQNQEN

As for `O=[N+]([O-])c1ccccc1`, the Potency result in [1], in [2], in test [3] and in test [5] was “inactive” throughout. In addition, the activation in test [4] is -2.43% (inactive) and 5.7% (inactive). For the same compound, the outcome in test [6] and in [8] was inactive. The max response in test [7] came out at 3.64%.
Regarding `O=c1[nH]c(=O)n(Cl)c(=O)n1Cl`, the Potency entry in test [1] and in test [5] was “inactive” each time. In addition, in test [4], the activation was 26.8% (inactive).
Consider `COCC(C)N(C(=O)CCl)c1c(C)csc1C` (stereo unspecified), for which the Potency entry in test [1], in test [3], in [9] and in test [5] was “inactive” throughout. Also, the activation in test [4] was -2.08% (inactive). Besides, the call in test [6] was inactive.
In the case of `O=CC=O`, the Potency entry in test [1], in test [2], in test [3] and in test [5] was “inactive” in each case. Moreover, the values for the activation in test [10] and in test [4] were 7.81% (inactive) and -1.86% (inactive), respectively. For the same compound, the compound was called inactive in test [11] and in test [6].
Consider `O=C1CCO1`, for which the Potency entry in [1], in test [2], in [3], in [9] and in test [5] was “inactive” in each case. The activation was 25.6% (inactive) in test [10] and -0.359% (inactive) in [4]. Further, the result in [11], in [6] and in test [8] was inactive. In addition, in test [7], the max response came out at 13.3%.
For the compound `O=C1C=C2C=C[C@@H]3C[C@@]2(O1)[C@H]1CCCCN31`, in test [12], the result was inactive.
For the compound `CCOC(=O)c1ccccc1C(=O)OCC`, the Potency result in [1], in test [2], in [3] and in test [5] was “inactive” in each case. In addition, the activation in test [4] was -2.44% (inactive) and -3.91% (inactive). In addition, the outcome in [6] and in test [8] was inactive. Also, the max response in test [7] is 24.2% and 33.2%.
As for `ClC(Cl)(Cl)Cl`, the Potency result in [1], in test [2], in test [3] and in [9] was “inactive” in each case. In addition, the compound was classed as inactive in [6] and in test [8]. Further, the max response in test [7] came to 30.1%.
As for `Cc1cc(C)cc(C(=O)OC2C[C@H]3CC[C@@H](C2)N3C)c1` (stereo partly specified), the Potency result in test [1] was “inactive”. Besides, in test [12], the compound was called inactive.
Consider `[O]=[Cr](=[O])([OH])[O][Cr](=[O])(=[O])[OH]`, for which the Potency was 25.1 µM (active) in test [1]; 10 µM (active) and 39.8 µM (active) and 12.6 µM (active) in test [5]. For the same compound, the Potency entry in test [2], in [3] and in [9] was “inactive” in each case. The compound was classed as inactive in [11] and in [8]. For the same compound, in [4], the activation is -11.3% (inactive) and -15.7% (inactive). Also, in test [7], the max response was -63.4%.
Regarding `CCOP(=O)(OCC)O/C(=C/Cl)c1ccc(Cl)cc1Cl`, the Potency entry in test [2], in test [3] and in [5] was “inactive” in each case. The activation in test [4] is -9.9% (inactive) and -3.21% (inactive). The compound was classed as inactive in test [6] and in test [8]. In addition, the max response in [7] is -26.4% and 25.5%.
As to `ClC1C(Cl)C(Cl)C(Cl)C(Cl)C1Cl` (stereo unspecified), the Potency entry in [1] and in test [9] was “inactive” throughout. Moreover, the outcome in [6] and in test [8] was inactive.
`ClCC1CO1` (stereo unspecified): the Potency entry in [1], in [2], in test [3] and in [5] was “inactive” each time. Further, the activation in test [4] was -9.3% (inactive). The outcome in [6] was inactive.
In the case of `CCCCCCCCOC(=O)c1ccccc1C(=O)OCCCCCCCC`, the Potency entry in test [1], in [2] and in test [9] was “inactive” throughout. Besides, in test [10], the activation was 20.2% (inactive) and 9.55% (inactive). Also, the outcome in test [11], in test [6] and in test [8] was inactive. For the same compound, the max response in test [7] was 13.7% and -2.08%.
With `CCCSP(=O)(OCC)SCCC`, in test [10], the activation is -4.11% (inactive). Also, the Potency entry in test [9] and in test [5] was “inactive” each time.

The values are drawn from PubChem BioAssay (NCATS).
